The values below come from PubChem BioAssay (NCATS).

Results filed as inconclusive are left out. The source made the active and inactive calls. Unless noted, calls come from the whole dose curve; as a rule, active = well fitted curve in the direction sought with a large enough effect; inconclusive = small, poorly fitted or top-dose-only effect, or another doubt; inactive = no such curve, though single readings can be large; an effect the other way counts as inactive or inconclusive.

Assay [1] addresses Luciferin 4-monooxygenase (Photinus pyralis) (UniProt P08659). Nature of the assay: Biochemical firefly luciferase enzyme assay for NPC (AID 624030).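 Note: purified P. pyralis luciferase at 10 nM with luciferin and ATP substrate; nearly all actives have a fitted effect of over 70% in size.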 The essentials:
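Counter-screen for direct inhibition of the luciferase enzyme by approved-drug library compounds, run at 10 nM enzyme in 50 mM Tris acetate (final). Luminescence was read within 5 min of enzyme-buffer addition and normalized to PTC124 versus DMSO (0%).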

Assay [2] is described as follows: S16 Schwann cell viability assay (CellTiter-Glo assay) (AID 624031). Note: nearly all actives have a fitted effect of over 70% in size. The essentials:
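Untransfected S16 rat Schwann cells; compound 24 h, 37 °C/5% CO2; CellTiter-Glo ATP luminescence. % activity vs no-cell wells and DMSO controls (0%); concentration-effect curves classed by r2, response magnitude, activity.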
(ATP-based viability assays read luminescence as a measure of living cells.)

Assay [3] is described as follows: S16 Schwann cell PMP22 intronic element beta-lactamase assay (AID 624044; calls by dose curve; note: nearly all actives have a fitted effect of over 15% in size). To be noted: S16 rat Schwann cells, PMP22 element beta-lactamase FRET, 24 h; ratio activity, negative = inhibition: at 38.3 µM (top of the series). An outline of the steps: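 Rat S16 Schwann cells with beta-Lac driven by a PMP22 intronic element, compound-treated 24 h at 37 °C. LiveBLAzer FRET B/G read: 460 nm normalized to potassium clavulanate vs DMSO; 535 nm FRET as viability; concentration-effect curves classified.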

The test system of assay [4] is 7G8. Nature of the assay: qHTS profiling for inhibitors of Plasmodium falciparum proliferation (AID 504749). Note: nearly all actives have a fitted effect of over 60% in size. Note: potency is the fitted concentration of half-maximal effect. To be noted: P. falciparum in erythrocytes, SYBR Green DNA, 72 h; series mostly up to 28.7 µM. The essentials:
(§1)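 Parasite proliferation within erythrocytes, 72 h exposure. Endpoint: SYBR Green I fluorescence after overnight lysis at room temperature. Controls: 0.29 uM artemisinin, DMSO.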
In general terms: Quantitative high-throughput screening tests each substance at several concentrations.

The test system of assay [5] is ATS95. The assay is described as above. To be noted: P. falciparum in erythrocytes, SYBR Green DNA, 72 h; series mostly up to 28.7 µM. An outline of the steps:
as §1

The subject of assay [6] is CP215. The description is as above. Conditions: P. falciparum in erythrocytes, SYBR Green DNA, 72 h; series mostly up to 28.7 µM. The essentials: as §1
For assay [7], the system named is CP247. The description is as above. To be noted: P. falciparum in erythrocytes, SYBR Green DNA, 72 h; series mostly up to 28.7 µM. An outline of the steps:
as §1

The test system of assay [8] is CP260. The assay is described as above. Conditions: P. falciparum in erythrocytes, SYBR Green DNA, 72 h; series mostly up to 28.7 µM. An outline of the steps: as §1
Assay [9] deals with CP266. The assay is described as above. Conditions: P. falciparum in erythrocytes, SYBR Green DNA, 72 h; series mostly up to 28.7 µM. An outline of the steps:
as §1

Assay [10] has as its system CP291. The assay is described as above. To be noted: P. falciparum in erythrocytes, SYBR Green DNA, 72 h; series mostly up to 28.7 µM. An outline of the steps: as §1
Assay [11] deals with CP297. The assay is described as above. Conditions: P. falciparum in erythrocytes, SYBR Green DNA, 72 h; series mostly up to 28.7 µM. An outline of the steps: as §1
For assay [12], the system named is CP335. The assay is described as above. Conditions: P. falciparum in erythrocytes, SYBR Green DNA, 72 h; series mostly up to 28.7 µM. An outline of the steps: as §1
Assay [13] relates to DIV17. The assay is described as above. Conditions: P. falciparum in erythrocytes, SYBR Green DNA, 72 h; series mostly up to 28.7 µM. The essentials:
as §1

Assay [14] deals with GB4. The assay is described as above. To be noted: P. falciparum in erythrocytes, SYBR Green DNA, 72 h; series mostly up to 28.7 µM. An outline of the steps:
as §1

The test system of assay [15] is P93_24. The description is as above. Conditions: P. falciparum in erythrocytes, SYBR Green DNA, 72 h; series mostly up to 28.7 µM. The essentials:
as §1

Assay [16] relates to PC15. Described as above. To be noted: P. falciparum in erythrocytes, SYBR Green DNA, 72 h; series mostly up to 28.7 µM. The essentials:
as §1

For assay [17], the system named is PC26. Described as above. Conditions: P. falciparum in erythrocytes, SYBR Green DNA, 72 h; series mostly up to 28.7 µM. An outline of the steps:
as §1

The subject of assay [18] is PC49. The assay is described as above. Conditions: P. falciparum in erythrocytes, SYBR Green DNA, 72 h; series mostly up to 28.7 µM. An outline of the steps: as §1
Assay [19] deals with TAB109. The assay is described as above. To be noted: P. falciparum in erythrocytes, SYBR Green DNA, 72 h; series mostly up to 28.7 µM. An outline of the steps:
as §1

Assay [20] relates to TAB165. The assay is described as above. Conditions: P. falciparum in erythrocytes, SYBR Green DNA, 72 h; series mostly up to 28.7 µM. The essentials:
as §1

Chain of Luciferin 4-monooxygenase (Photinus pyralis) (P08659 whole entry, looked up): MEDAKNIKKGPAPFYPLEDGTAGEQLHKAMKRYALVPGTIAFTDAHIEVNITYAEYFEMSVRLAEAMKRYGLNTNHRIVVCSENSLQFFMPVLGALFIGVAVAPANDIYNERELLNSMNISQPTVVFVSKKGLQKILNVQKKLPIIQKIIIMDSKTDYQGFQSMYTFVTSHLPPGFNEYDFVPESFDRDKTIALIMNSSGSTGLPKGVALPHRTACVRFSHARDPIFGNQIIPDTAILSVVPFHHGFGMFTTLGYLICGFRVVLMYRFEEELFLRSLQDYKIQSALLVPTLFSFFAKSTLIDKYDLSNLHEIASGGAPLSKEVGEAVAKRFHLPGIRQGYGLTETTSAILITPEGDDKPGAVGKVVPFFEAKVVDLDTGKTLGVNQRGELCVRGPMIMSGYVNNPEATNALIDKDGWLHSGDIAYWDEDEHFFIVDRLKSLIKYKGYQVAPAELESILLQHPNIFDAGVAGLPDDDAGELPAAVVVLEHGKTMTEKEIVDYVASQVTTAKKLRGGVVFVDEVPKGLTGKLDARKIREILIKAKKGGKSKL

On to `O=C(O)C(O)c1ccccc1` (stereo not given), for which the Potency result in [1], in assay [2], in assay [3], in assay [4], in [5] and in [6] was “inactive” throughout. Further, the Potency result in assay [7], in assay [8], in assay [9], in assay [10], in [11] and in [12] was “inactive” throughout. Further, the Potency entry in assay [13], in [14], in [15], in assay [16], in [17] and in assay [18] was “inactive” each time. Moreover, the Potency entry in assay [19] and in assay [20] was “inactive” each time.
`CCN(CC)CC(=O)Nc1c(C)cc(C)cc1C`: the Potency entry in [1], in [3], in assay [4], in assay [5], in assay [6] and in assay [7] was “inactive” in each case. The Potency entry in [8], in assay [9], in [10], in assay [11], in [13] and in assay [14] was “inactive” each time. Further, the Potency result in [15], in [16], in assay [17], in [18], in assay [19] and in assay [20] was “inactive” each time.
On to `CO[C@H]1C[C@@H]2CC[C@@H](C)[C@@](O)(O2)C(=O)C(=O)N2CCCC[C@H]2C(=O)O[C@H]([C@H](C)C[C@@H]2CC[C@@H](O)[C@H](OC)C2)CC(=O)[C@H](C)/C=C(\C)[C@@H](O)[C@@H](OC)C(=O)[C@H](C)C[C@H](C)/C=C/C=C/C=C/1C`, for which the Potency entry in assay [1] and in assay [3] was “inactive” throughout. In addition, the Potency in [4] was 1 µM (active); in assay [5], 3.98 µM (active); in assay [6], 1.69 µM (active); in [7] it was 3.55 µM (active); in [8], 4.47 µM (active); in assay [10], 4.26 µM (active). For the same molecule, the Potency was 4.26 µM (active) in [11]; 1.9 µM (active) in assay [12]; 1.69 µM (active) in assay [13]; 1.69 µM (active) in [14]; 2 µM (active) in assay [15]; 3.98 µM (active) in assay [16]. The Potency is 1.51 µM (active) in [17], 10 µM (active) in [18], 2.24 µM (active) in [19] and 1.78 µM (active) in assay [20].
With `Cc1ccc(/C=C2/C(=O)C3(C)CCC2C3(C)C)cc1` (stereo not given), the Potency result in assay [1], in assay [2], in assay [4], in assay [5], in [6] and in [7] was “inactive” in each case. In addition, the Potency result in assay [8], in assay [9], in assay [10], in assay [13], in [14] and in assay [15] was “inactive” each time. The Potency entry in assay [16], in assay [17], in [18], in [19] and in assay [20] was “inactive” in each case.
As for `COC1CC2CCC(C)[C@](O)(O2)C(=O)C(=O)N2CCCCC2C(=O)OC(C(C)CC2CCC(O)C(OC)C2)CC(=O)C(C)/C=C(/C)C(O)C(OC)C(=O)C(C)CC(C)C=CC=C/C=C\1C` (stereo not given in full), the Potency result in [1], in [2] and in [3] was “inactive” each time. In addition, the Potency is 1 µM (active) in [4]; 3.55 µM (active) in assay [5]; 1.51 µM (active) in assay [6]; 3.16 µM (active) in [7]; 2.51 µM (active) in [8]; 6.75 µM (active) in assay [9]. The Potency in [10] was 4.78 µM (active); in assay [11], 4.26 µM (active); in [13] it was 1.69 µM (active); in [14], 1.69 µM (active); in assay [15], 1.41 µM (active); in [16], 4.47 µM (active). Moreover, the Potency in assay [17] was 3.79 µM (active); in assay [18], 2.24 µM (active); in assay [19], 2.24 µM (active); in assay [20], 1.12 µM (active).
Regarding `Nc1nc(/C(=C/CC(=O)O)C(=O)NC2C(=O)N3C(C(=O)O)=CCSC23)cs1` (stereo not given), the Potency result in assay [1], in assay [2], in [3], in assay [4], in [5] and in assay [6] was “inactive” throughout. The Potency entry in assay [7], in assay [8], in [9], in assay [10], in [11] and in assay [12] was “inactive” in each case. Also, the Potency result in assay [13], in [14], in assay [15], in assay [16], in assay [17] and in [18] was “inactive” each time. The Potency result in assay [19] and in [20] was “inactive” in each case.
Take `Cc1onc(-c2c(F)cccc2Cl)c1C(=O)NC1C(=O)N2C1SC(C)(C)C2C(=O)O` (stereo not given): the Potency result in assay [1], in [2], in [3], in assay [4], in [5] and in [6] was “inactive” each time. The Potency entry in [7], in [8], in assay [9], in assay [10], in assay [11] and in assay [12] was “inactive” in each case. In addition, the Potency result in assay [13], in [14], in assay [15], in assay [16], in assay [17] and in assay [18] was “inactive” in each case. Besides, the Potency entry in assay [19] and in assay [20] was “inactive” in each case.
For `CCCCCOC(=O)Nc1nc(=O)n(C2O[C@H](C)[C@@H](O)[C@@H]2O)cc1F` (stereo not given in full), the Potency entry in [1], in assay [2], in assay [3], in assay [4], in assay [5] and in assay [6] was “inactive” in each case. Further, the Potency entry in [8], in [9], in assay [10], in [11], in assay [12] and in assay [13] was “inactive” throughout. Also, the Potency entry in assay [14], in [15], in assay [16], in [17], in [18] and in [19] was “inactive” throughout. The Potency result in [20] is “inactive”.
`Nc1nc(F)nc2c1ncn2[C@@H]1O[C@H](CO)[C@@H](O)[C@H]1O`: the Potency result in assay [1], in [2], in [3], in assay [4], in assay [5] and in assay [6] was “inactive” throughout. Also, the Potency result in assay [7], in [8], in assay [9], in assay [10], in [11] and in assay [12] was “inactive” each time. The Potency result in assay [13], in assay [14], in assay [15], in [16], in [17] and in assay [18] was “inactive” each time. Also, the Potency result in assay [19] and in [20] was “inactive” each time.
On to `Cn1cc(C(=O)[C@@H]2CCc3[nH]cnc3C2)c2ccccc21`, for which the Potency entry in assay [1], in assay [3], in assay [5], in [6], in assay [7] and in assay [8] was “inactive” each time. The Potency entry in [9], in assay [10], in assay [11], in assay [12], in assay [13] and in [14] was “inactive” in each case. Besides, the Potency entry in assay [15], in [16], in assay [17], in [18], in assay [19] and in assay [20] was “inactive” in each case.
On to `CCOC(=O)C(CCc1ccccc1)NC(C)C(=O)N1Cc2cc(OC)c(OC)cc2CC1C(=O)O` (stereo not given), for which the Potency entry in assay [1], in [2], in assay [3], in [6], in assay [8] and in assay [9] was “inactive” in each case. The Potency result in [10] and in [19] was “inactive” in each case. Besides, the Potency is 8.91 µM (active) in assay [4]; 10.7 µM (active) in assay [11]; 5.36 µM (active) in [13]; 5.01 µM (active) in [15]; 10 µM (active) in assay [16]; 6.75 µM (active) in [17]. In addition, the Potency was 11.2 µM (active) in [18] and 7.08 µM (active) in assay [20].
